Inconclusive results are not listed. Calls of active or inactive are those of the source. Unless noted, the call rests on the fitted dose curve; in most records, active means well fitted curve in the direction sought with a large enough effect; inconclusive means small, poorly fitted or top-dose-only effect, or another doubt; inactive means no such curve, though single readings can be large; an effect the other way counts as inactive or inconclusive.
Key:
[1] = qHTS Assay for Identifying Gametocytocidal Compounds (AID 743244); further: potency means the concentration at half of the fitted maximal effect;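 on max response: on the % scale 0 is the no-effect control and ±100 the full control effect; actives lower the fluorescent signal which means gametocytes are killed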; conditions: P. falciparum 3D7 stage III-V gametocytes, alamarBlue, 72 h; max response: stronger effect = lower value
In short: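 Stage III–V gametocytes of P. falciparum 3D7 were seeded at 20,000 cells/well onto pre-dispensed compounds. After 72 h, 37 °C, 5% CO2, alamarBlue was added for another 24 h.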

[2] = qHTS assay to identify small molecule inhibitors of chordoma cells - UCH-1 (AID 1259355); further: nearly all actives have a fitted effect of over 55% in size; further: potency means the concentration at half of the fitted maximal effect; series mostly up to about 46 µM
In short: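 800 cells/well, overnight attach; compounds pinned at 15 concs, then auranofin/camptothecin/doxorubicin/rubitecan/topotecan combo added; 48hr 37 C, 5% CO2; CellTiter-Glo, 30min RT, luminescence.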

[3] = qHTS assay to identify small molecule inhibitors of chordoma cells - UCH-2 (AID 1259356); further: potency means the concentration at half of the fitted maximal effect
[4] = P-glycoprotein substrates identified in KB-8-5-11 adenocarcinoma cell line, qHTS therapeutic library screen (AID 1346987); conditions: outcome: dose series up to 44.5 µM unless noted; further: nearly all actives have a fitted effect of over 65% in size; further: potency means the concentration at half of the fitted maximal effect
In short: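 Human cervical adenocarcinoma KB-8-5-11 cells, selected in colchicine to over-express P-gp and assayed without it, were exposed for 72 h to titrated compounds. An ATP-based luminescent viability signal gave AC50.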

[5] = target: Atrial natriuretic peptide receptor 1 (Homo sapiens) (UniProt P16066); assay: Natriuretic polypeptide receptor (hNpr1) antagonism - Pilot CMLD screen (AID 1347052; calls by dose curve;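 further: HEK293 cells with hNpr1 stimulated by hNppA peptide at 0.1 nM; cGMP level read as GloSensor luciferase luminescence after agonist stimulation; series mostly up to about 9.2 µM; on the % scale 0 is the no-effect control and ±100 the full control effect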)
Procedure: In order to identify small molecular compounds that inhibit the hNpr1 receptor we developed a high-throughput assay to measure inhibition of the guanylate cyclase activity of the receptor. cGMP production was measured using a circular permutated Firefly luciferase (FLuc) enzyme functionally linked to the cGMP binding domain of human phosphodiesterase 5 (GloSensor technology pGS-40F, (Fan, F. et al. 2008). The cGMP-sensor was expressed in human embryonic kidney 293 (HEK-293) cells and FLuc activity was measured after stimulation with hNrp agonist peptide. hNrp agonists activates the receptor's associated guanylyl cyclase (GC) domain producing cGMP which then binds to the GloSensor resulting in FLuc activation, the enzymatic activity of which can be measured as bioluminescence with addition of luciferin substrate.
This assay was initially piloted by testing with a small library of specialty compounds.
PROTOCOL TABLES (as described by Inglese J, Shamu CE and Guy RK. 2007)
SEQUENCE No. (e.g., 1, 2, 3, etc.); […] (e.g., Cells, Incubation, Reagent, etc.); VALUE and DESCRIPTION.
1. Cells. […]
7. […] GloSensor baseline pre-read luminescence measured using CCD-based camera (Viewlux). […]
10. […] GloSensor post-hNppA luminescence measured using CCD-based camera (Viewlux). […]
1. […] Cells counted with Invitrogen Countess (30,000,000 - 50,000,000 cells/flask). […]

[6] = qHTS assay for cell viability of the p53RE-bla HCT-116 cell line (AID 743292); further: on the % scale 0 is the no-effect control and ±100 the full control effect; nearly all actives have a fitted effect of over 55% in size
In short: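 Readout: CellTiter-Glo luminescence after 30 min RT. Treatment: compounds in DMSO, 16 h, 37 C. Cells: CellSensor p53RE-bla HCT-116, 4,000/well, preincubated 5 h.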

[7] = NS1 protein of Zika virus - qHTS assay to identify small molecule inhibitors in human HEK 293 cells (AID 1347053);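 further: series mostly up to about 46 µM; plate controls were infected untreated cells for no effect and uninfected cells for full effect; nearly all actives have a fitted effect of over 55% in size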
In short: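 TR-FRET signal from two anti-ZIKV NS1 antibodies quantified NS1 in HEK 293 cells 24 h after MR766 infection at MOI = 0.5; compounds were added 1 h before virus. Uninfected cells and infected cells defined the NS1 normalization range.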

Atrial natriuretic peptide receptor 1 (Homo sapiens), sequence (P16066 whole entry, looked up, the tested form may be a part): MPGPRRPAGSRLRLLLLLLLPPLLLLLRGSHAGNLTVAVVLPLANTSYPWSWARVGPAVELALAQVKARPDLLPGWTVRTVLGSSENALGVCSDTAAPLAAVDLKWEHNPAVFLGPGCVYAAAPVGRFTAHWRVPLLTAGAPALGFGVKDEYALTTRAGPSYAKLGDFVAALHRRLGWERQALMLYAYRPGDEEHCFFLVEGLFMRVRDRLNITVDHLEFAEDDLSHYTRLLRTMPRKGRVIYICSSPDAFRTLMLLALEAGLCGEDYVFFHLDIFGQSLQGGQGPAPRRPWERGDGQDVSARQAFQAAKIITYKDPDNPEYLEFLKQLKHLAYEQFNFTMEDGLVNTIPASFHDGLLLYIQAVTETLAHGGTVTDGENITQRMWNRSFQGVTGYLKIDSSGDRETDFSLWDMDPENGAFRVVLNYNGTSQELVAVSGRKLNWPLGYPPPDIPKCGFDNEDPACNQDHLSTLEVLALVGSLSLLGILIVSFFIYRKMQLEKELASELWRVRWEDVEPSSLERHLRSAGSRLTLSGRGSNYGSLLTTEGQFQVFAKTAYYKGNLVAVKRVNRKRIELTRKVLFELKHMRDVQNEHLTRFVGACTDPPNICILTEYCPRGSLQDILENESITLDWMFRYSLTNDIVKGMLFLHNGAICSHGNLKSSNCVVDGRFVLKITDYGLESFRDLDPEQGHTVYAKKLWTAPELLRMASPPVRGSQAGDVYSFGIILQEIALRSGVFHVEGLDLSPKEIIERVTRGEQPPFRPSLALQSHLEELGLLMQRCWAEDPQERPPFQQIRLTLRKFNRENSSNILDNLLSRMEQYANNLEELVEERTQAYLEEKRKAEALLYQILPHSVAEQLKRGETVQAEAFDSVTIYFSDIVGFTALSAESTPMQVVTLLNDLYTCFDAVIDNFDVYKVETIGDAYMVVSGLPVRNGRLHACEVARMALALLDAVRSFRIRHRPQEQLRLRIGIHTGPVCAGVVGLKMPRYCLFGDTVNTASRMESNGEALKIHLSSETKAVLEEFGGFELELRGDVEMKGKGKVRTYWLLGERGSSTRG

CCc1ccc(S(=O)(=O)O)cc1
inactive: max response [1] -6.98% | Potency [2] | Potency [3] | Potency [4]

CCN1\C(=C/C=C/C=C/c2sc3ccccc3[n+]2CC)Sc2ccccc21
active: Potency [1] 11.2 µM | Potency [2] 14.1 µM | Potency [3] 18.3 µM | Potency [4] 16.4 µM

COC(=O)CC[C@H](N)C(=O)O
inactive: max response [1] -4.69% | Potency [2] | Potency [3] | Potency [4]

OC[C@H]1O[C@@H](O[C@H]2[C@H](O)[C@@H](O)[C@H](O)O[C@@H]2CO)[C@H](O)[C@@H](O)[C@@H]1O
inactive: Potency [2] | Potency [3] | Potency [4]

Cc1cc(-c2ccc(N=Nc3ccc4c(S(=O)(=O)O)cc(S(=O)(=O)O)c(N)c4c3O)c(C)c2)ccc1N=Nc1ccc2c(S(=O)(=O)O)cc(S(=O)(=O)O)c(N)c2c1O
active: Potency [4] 6.51 µM
inactive: Potency [2] | Potency [3]

O=c1[nH]c(=O)n([C@H]2C[C@H](O)[C@@H](CO)O2)cc1/C=C/Br
inactive: max response [1] 6.97% | Potency [2] | Potency [3] | Potency [4]

CC1=C[C@H](O)CC(C)(C)[C@H]1/C=C/C(C)=C/C=C/C(C)=C/C=C/C=C(C)/C=C/C=C(C)/C=C/C1=C(C)C[C@@H](O)CC1(C)C
inactive: Potency [2] | Potency [3] | Potency [4]

CN1CCCC(CN2c3ccccc3Sc3ccccc32)C1 (centres undefined)
inactive: Potency [2] | Potency [3] | Potency [4]

CCCCCCCCCCCC(=O)OC[C@@H](O)C1OC[C@H](O)[C@H]1O (some centres undefined)
inactive: max response [1] -8.97% | Potency [2] | Potency [3] | Potency [4]

C[N@+]12CCCC[C@@H]1CCC(=C(c1cccs1)c1cccs1)C2
inactive: Potency [2] | Potency [3] | Potency [4]

Cc1c(O)c(=O)ccn1C
inactive: max response [1] 2.04% | Potency [2] | Potency [3] | Potency [4] | outcome [5]

CN1CCN(C(c2ccccc2)c2ccc(Cl)cc2)CC1 (centres undefined)
inactive: Potency [2] | Potency [3] | Potency [4]

Nc1ccc(N=Nc2ccccc2)c(N)n1
inactive: max response [1] -8.48% | outcome [6] | Potency [2] | Potency [3] | Potency [4] | outcome [7]

COc1cc(NCCCC(C)N)c2ncccc2c1 (centres undefined)
active: Potency [3] 9.2 µM
inactive: Potency [2] | Potency [4]

COc1ccc2c(c1)OC(C)(C)C(c1ccccc1)C2c1ccc(OCCN2CCCC2)cc1 (centres undefined)
active: Potency [4] 20.6 µM
inactive: Potency [2] | Potency [3]

O=C1NCCN1c1ncc([N+](=O)[O-])s1
inactive: Potency [2] | Potency [3] | Potency [4]

O=C(OCc1ccccc1)c1ccc(O)cc1
inactive: max response [1] 1.16% | outcome [6] | Potency [2] | Potency [3] | Potency [4] | outcome [7]

CC(=O)Oc1cccc2c1C(=O)c1c(OC(C)=O)cc(C(=O)O)cc1C2=O
inactive: max response [1] -7.57% | Potency [2] | Potency [3] | Potency [4] | outcome [7]

CCC(=O)c1ccc2c(c1)N(CCCN1CCN(CCO)CC1)c1ccccc1S2
inactive: Potency [2] | Potency [3] | Potency [4]

CO/N=C(\C(=O)N[C@@H]1C(=O)N2C(C(=O)[O-])=C(C[n+]3cccc4c3CCC4)CS[C@H]12)c1csc(N)n1
inactive: max response [1] 15.5% | Potency [2] | Potency [3] | Potency [4]

Cc1cccc(C)c1Nc1ncccc1C(=O)O
inactive: Potency [2] | Potency [3] | Potency [4]

CC1=CC(=C(c2ccc(N)cc2)c2ccc(N)cc2)C=CC1=N
active: Potency [1] 7.94 µM | Potency [2] 15.8 µM | Potency [3] 14.6 µM | Potency [4] 14.6 µM

O=C1CC[C@@H](C(=O)N[C@H]2C[C@@H]2c2ccccc2)N1
inactive: max response [1] -4.02% | Potency [2] | Potency [3] | Potency [4]

NC(=O)[C@H]1O[C@@H](O)[C@H](O)[C@@H](O)[C@@H]1O
inactive: max response [1] -1.37% | Potency [2] | Potency [3] | Potency [4]

CN1C(=O)C[C@@H](C(=O)N[C@@H](Cc2cnc[nH]2)C(=O)N2CCC[C@H]2C(N)=O)NC1=O
inactive: max response [1] 5.88% | Potency [2] | Potency [3] | Potency [4]

Cc1cccc(C)c1NC(=O)NC1=CCCN1C
inactive: max response [1] -1.59% | Potency [2] | Potency [3] | Potency [4]

O=C(O)[C@H]1CN(C/C=C/P(=O)(O)O)CCN1
inactive: max response [1] 12.3% | Potency [2] | Potency [3] | Potency [4]

CC(C)C[C@H](NC(=O)[C@@H](Cc1c[nH]c2ccccc12)NC(=O)[C@H](Cc1ccc(O)cc1)NC(=O)[C@H](CO)NC(=O)[C@H](Cc1c[nH]c2ccccc12)NC(=O)[C@H](Cc1cnc[nH]1)NC(=O)[C@@H]1CCC(=O)N1)C(=O)N[C@@H](CCCN=C(N)N)C(=O)N1CCC[C@@H]1C(=O)NCC(N)=O
inactive: max response [1] -1.22% | Potency [2] | Potency [3] | Potency [4]

CN=C1C=CC(=C(c2ccc(N(C)C)cc2)c2ccc(N(C)C)cc2)C=C1
active: Potency [1] 3.55 µM | Potency [2] 15.8 µM | Potency [3] 9.2 µM | Potency [4] 20.6 µM

O=[n+]1ccn([O-])c2ccccc21
inactive: max response [1] -5.38% | Potency [2] | Potency [3] | Potency [4]

COc1ccc2c(=O)c(C)c(-c3ccccc3)oc2c1CN(C)C
inactive: max response [1] 1.87% | Potency [2] | Potency [3] | Potency [4]

Source: PubChem BioAssay (NCATS)
